High-throughput results deposited in PubChem by National Center for Advancing Translational Sciences (NCATS).
Pol iota inh – qHTS for Inhibitors of Polymerase Iota; hit rate 1% among 390,000; DNA polymerase iota (Homo sapiens), Q9UNA4; AID 588590, 2011; Potency, µM (series often up to 115 µM), usual class: inhibitors; Pol iota fluorescent replication assay, 10 min
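Fluorescent replication assay read twice, at 0 min and 10 min after adding 50 nM (final) substrate. Enzyme (10 nM) and compounds were first incubated 15 min at room temperature; enzyme-free buffer wells were negative controls.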
FEN1 inhibitor – qHTS Assay for the Inhibitors of Human Flap endonuclease 1 (FEN1); hit rate 0.35% among 390,000; Potency, µM (titrated, usually from 114 µM), actives largely listed as inhibitors; AID 588795, 2011; Recombinant FEN1 flap cleavage, fluorescence, 15 min; P39748; also: nearly all actives have a fitted effect of over 65% in size
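Quantitative HTS format: each compound was titrated, incubated with 10 nM nuclease for 15 min at room temperature, then challenged with flap substrate at 50 nM final. Signal change over 15 min gave concentration–effect curves.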
POLH inh – qHTS for Inhibitors of Polymerase Eta. recombinant Pol eta, fluorescent DNA replication assay. Potency, µM (doses to about 114 µM), actives largely listed as inhibitors. hit rate 1.2% among 390,000. AID 588591, 2011
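Fluorescent replication assay: 50 nM final substrate added after a 15 min room-temperature compound preincubation with 10 nM enzyme. Signal taken at 0 min and again at 10 min.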
WRN inhibitor – qHTS for Inhibitors of WRN Helicase | WRN helicase unwinding, fluorescent forked duplex, kinetic | Potency, µM (top dose mostly 114 µM), usual class: inhibitors | hit rate 0.46% among 360,000 | AID 651768, 2012; also: nearly all actives have a fitted effect of over 55% in size
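Fluorescence dequenching readout, ex 525 nm/em 598 nm, kinetic mode: forked duplex DNA (100 nM final) with adjacent fluorophore and quencher unwound by WRN (20 nM final) with 2 mM ATP. Compound preincubation 15 min, room temperature.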
POLB inh – qHTS Assay for Inhibitors of DNA Polymerase Beta; P06746; Pol beta primer extension/strand displacement, fluorescence kinetic; Potency, µM (titrated, usually from 114 µM), hits mostly inhibitors; hit rate 1.3% among 340,000; AID 485314, 2010
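Curves were derived by four-parameter Hill fits of normalized qHTS data. The kinetic fluorescent primer-extension read was taken at 0 and 10 min after 50 nM substrate, following a 15 min room-temperature preincubation of 10 nM enzyme with compounds.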
POLK inh – qHTS for Inhibitors of Polymerase Kappa | DNA polymerase kappa (Homo sapiens), Q9UBT6 | Potency, µM (titrated, usually from 107 µM), usual class: inhibitors | purified Pol kappa, fluorescent DNA synthesis assay, 10 min | hit rate 0.53% among 400,000
Target sequence (Q9UBT6 whole entry, looked up): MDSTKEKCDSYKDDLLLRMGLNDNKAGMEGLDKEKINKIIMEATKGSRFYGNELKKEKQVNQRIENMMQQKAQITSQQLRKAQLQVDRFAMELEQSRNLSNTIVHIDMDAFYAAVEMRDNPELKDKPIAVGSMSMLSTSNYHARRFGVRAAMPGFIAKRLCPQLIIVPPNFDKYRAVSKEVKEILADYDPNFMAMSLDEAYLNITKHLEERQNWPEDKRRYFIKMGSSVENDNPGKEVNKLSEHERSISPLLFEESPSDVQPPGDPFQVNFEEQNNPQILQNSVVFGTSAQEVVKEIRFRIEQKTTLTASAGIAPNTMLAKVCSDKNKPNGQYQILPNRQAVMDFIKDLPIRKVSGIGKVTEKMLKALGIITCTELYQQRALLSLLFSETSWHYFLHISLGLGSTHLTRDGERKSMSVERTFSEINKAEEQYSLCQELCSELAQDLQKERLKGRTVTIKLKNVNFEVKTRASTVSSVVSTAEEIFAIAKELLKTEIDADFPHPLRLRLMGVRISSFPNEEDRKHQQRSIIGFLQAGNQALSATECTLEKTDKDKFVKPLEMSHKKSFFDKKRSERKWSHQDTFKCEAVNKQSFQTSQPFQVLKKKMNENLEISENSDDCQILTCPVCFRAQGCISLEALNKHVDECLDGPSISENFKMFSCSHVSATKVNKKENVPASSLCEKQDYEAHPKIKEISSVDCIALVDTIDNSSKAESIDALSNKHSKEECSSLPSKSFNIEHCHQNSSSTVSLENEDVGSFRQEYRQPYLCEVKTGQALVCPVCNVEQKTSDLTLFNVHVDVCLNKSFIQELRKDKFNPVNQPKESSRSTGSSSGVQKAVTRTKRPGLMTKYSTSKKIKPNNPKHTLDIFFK
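Kinetic fluorescence readout at 0 and 10 min followed reaction start with substrate at 50 nM final. Beforehand, enzyme (10 nM Pol kappa) stood 15 min with compound at room temperature; buffer-only wells were negative controls.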
Numbers stand for hits; 0 = inactive; ? = inconclusive; - = no result shown; [ ] = remark or other dose. An excerpt weighted towards active compounds, which were near 2.4% of everything screened. Calls follow the shape of the dose curve; as a rule, active = well fitted curve in the direction sought with a large enough effect; inconclusive = small, poorly fitted or top-dose-only effect, or another doubt; inactive = no such curve, though single readings can be large; an effect the other way counts as inactive or inconclusive.

SMILES	Pol iota inh	FEN1 inhibitor	POLH inh	WRN inhibitor	POLB inh	POLK inh
O=c1cc(-c2cccnc2)oc2c1ccc1ccccc12	0	40µM	0	0[11.6 µM]	0	0
CN(C)c1ccc(N=Nc2ccc(/C=C/c3ccnc4ccccc34)cc2)cc1	?	25µM	-	-	-	0
CCOc1ccc(CCNC(=O)c2nnn(CC(=O)Nc3ccc(C)cc3)c2N)cc1OCC	?	0	0	0	25µM	?
CCC(Sc1nc2ccccc2c2nc(CCn3cncc3C)nn12)C(=O)Nc1cccc(OC)c1 (stereo not given)	0	0	0	-	50.1µM	0
Cc1ccc(N(CC(O)COCc2ccco2)S(=O)(=O)c2ccc(C)cc2)cc1 (stereo not given)	?	0	50µM	?	22µM	89µM
O=S1(=O)c2cccc3cccc(c23)N1CCCN1CCN(c2ccc(F)cc2)CC1	-	-	-	-	-	0[19.4 µM]
O=C(O)c1ccccc1C(=O)Nc1nccs1	0	0	0	0	0	0
Cc1cccc(N2CC34C=CC(O3)C(C(=O)O)C4C2=O)c1 (stereo not given)	0	0	0	0	0	0
NC(CSC(c1ccccc1)(c1ccccc1)c1cccc2ccccc12)C(=O)O (stereo not given)	?	0	20µM	?	-	?
CC(C)(C)c1ccc(C(=O)Nc2ccc(S(N)(=O)=O)cc2)cc1	0	0	0	0	0	0
Cc1cccc(N2C(=O)/C(=C\c3ccc(C(=O)O)cc3)c3ccccc3C2=O)c1	0	0	45µM	0	0	0
c1ccc2c(CCc3c[nH]c4ccccc34)ccnc2c1	0	0	-	-	-	0
N#CC(C#N)=C1C=CC=CN1/C(=C\c1ccco1)C(=O)c1ccc(Br)cc1	0	0	0	56.2µM	0	0
O=C1/C(=C\c2cccc(O)c2O)SC(=S)N1Cc1ccccc1	?	0	?	0	0	0
O=[N+]([O-])c1c(NCCCO)cc(Sc2ccc(Cl)cc2)c2nonc12	0	?	0	0	0	0
CC(Sc1nnc2ccc3ccccc3n12)C(=O)Nc1ccc(Cl)cc1 (stereo not given)	0	0	0	-	0	0
COCCn1c(=O)c(-c2ccccc2)nc2cnc(N3CCN(C)CC3)nc21	-	-	-	-	-	0
COc1ccc(C(=O)N[C@H](C(=O)Nc2sccc2C(N)=O)C(C)C)cc1	0	0	0	0	0	0
CC(C)(CO)[C@H](O)C(=O)NCCCO	-	-	-	-	-	0[12 µM]
CC1C=CC=CC=CC=CC=CC=CC=CC(OC2OC(C)C(O)C(N)C2O)CC2OC(O)(CC(O)CC(O)C(O)CCC(O)CC(O)CC(=O)OC(C)C(C)C1O)CC(O)C2C(=O)O (stereo not given)	1.26µM	0	0.891µM	17.8µM	-	17.8µM
COc1ccc(-c2cn3nc(SCC(=O)Nc4ccc(C)c(Cl)c4)ccc3n2)cc1	0	0	0	-	0	0
O=C1CC(c2ccco2)CC(O)=C1C=Nc1cc(Cl)cc(Cl)c1 (stereo not given)	?	?	?	?	39.8µM	70.8µM
COCCNC(=S)Nc1ccc(Cl)c(Cl)c1	0	0	0	0	0	0
Cc1c(OCC(=O)N[C@@H](Cc2c[nH]c3ccccc23)C(=O)O)ccc2c1oc(=O)c1ccccc12	0	?	79µM	0[11.6 µM]	0	0
O=C(c1cc(-c2ccccc2)on1)N1CCCc2ccccc21	0	0	0	0	0	0
SMILES	Pol iota inh	FEN1 inhibitor	POLH inh	WRN inhibitor	POLB inh	POLK inh
COC/C=C/C1=CC2=CC(=O)C(C)(OC(=O)c3cnc4ccccc4n3)C(=O)C2=CN1c1ccc(CO)cc1 (stereo not given)	-	-	-	-	1.8µM	-
COc1ccc(CC2=CC(=O)c3ccccc3C2=O)cc1	10µM	?	?	0[11.6 µM]	0	0
COc1ccc(N2C(=O)c3ccccc3NC2c2ccc(OC)c(COc3ccc(NC(C)=O)cc3)c2)cc1 (stereo not given)	0	0	-	-	-	0
CC1C/C(=C\c2cccnc2)C(=O)/C(=C/c2cccnc2)C1 (stereo not given)	16µM	0	20µM	0	0	0
O=C(Cc1cccs1)Nc1nnc(Cc2ccc(F)cc2)s1	-	-	-	-	40µM	-
COc1cc(/C=C2/CCCC(C(=O)C(F)(F)F)=C2O)ccc1O	0	0	0	?	0	0
CC(C)n1c(=O)[nH][nH]c1=S	0	0	0	56µM	0	0
COC1=C/C(=C/c2c(N)n3c(nc2=O)sc2cc(S(C)(=O)=O)ccc23)C=CC1=O	?	0	28µM	0[11.6 µM]	0	0
O=C(O)C1C2C=CC(C2)C1C(=O)Nc1ccccc1Br (stereo not given)	0	0	?	0[11.6 µM]	89.1µM	0
